Bioassay records (PubChem)
These entries were drawn from the full list.
aSyn UTR act – Activators via SNCA 5'UTR binding, MLPCN. activity score, % (tested at 7.5 µM), hits read low. alpha-synuclein 5'UTR reporter, activators screen. 300,000 compounds, 7.1% hits; in the data active = activity score below about -60%
The depositor's hits bear a star.

What do the screens show for `COc1cccc2oc(-c3ccco3)cc(=O)c12`?
aSyn UTR act: -94*

How did Cc1cc(=O)[nH]c(N=N/C(=N/Nc2ccc(O)cc2)c2ccccc2)n1 do in these assays?
aSyn UTR act: -100*

Results for Cc1nc2cc(NC(=O)Nc3ccc(Br)cc3)ccc2o1 ?
aSyn UTR act: -192*

What do the screens show for `Cc1cc(C)c(C#N)c(SCc2nc3ccccc3[nH]2)n1`?
aSyn UTR act: -173*

What do the screens show for `O=S(=O)(Cc1cc(-c2ccc(Cl)cc2)no1)c1ccccc1`?
aSyn UTR act: -173*

Results for COc1cccc(CNc2ncc(Br)cc2Br)c1O ?
aSyn UTR act: -125*

What do the screens show for `CC1CC(C)CN(C(=O)c2cc3cc(Br)cc(Br)c3o2)C1` (stereo unspecified)?
aSyn UTR act: -121*

How did N#Cc1cnn(-c2ncnc3sc(-c4ccccc4)cc23)c1N do in these assays?
aSyn UTR act: -65*

Results for Cc1ccc(NC(=S)N2CCn3cccc3C2c2cccnc2)cc1 (stereo unspecified) ?
aSyn UTR act: -93*

Results for O=C(COc1ccccc1)Nc1ccc(Cl)cc1Cl ?
aSyn UTR act: -154*

Results for COC(=O)/C(=C/Nc1cccc2ccccc12)[N+](=O)[O-] ?
aSyn UTR act: -68*

How did COCC(C)N1CCC(Oc2cccc(C(=O)NCCc3ccccc3)c2)CC1 (stereo unspecified) do in these assays?
aSyn UTR act: -72*

How did COc1cccc(/C=N/Nc2nnc3c(n2)[nH]c2ccccc23)c1OC do in these assays?
aSyn UTR act: -84*

Results for Nc1ccccc1C#Cc1ccc([N+](=O)[O-])cc1 ?
aSyn UTR act: -262*

What do the screens show for `COc1ccc(N2CCN(C(=O)c3ccc(Cn4c(=S)[nH]c5ccc(N6CCOCC6)cc5c4=O)cc3)CC2)cc1`?
aSyn UTR act: -111*

Results for Nc1ccc2oc(-c3ccccc3Cl)cc(=O)c2c1O ?
aSyn UTR act: -63*

What do the screens show for `Nc1ccc(N=Nc2ccccc2O)c(N)c1`?
aSyn UTR act: -136*

Results for c1ccc2c(c1)oc1c(Nc3ccc4c(c3)OCO4)ncnc12 ?
aSyn UTR act: -108*

How did CS(=O)(=O)N1CCN(c2nc3ccc(Cl)cc3s2)CC1 do in these assays?
aSyn UTR act: -99*

How did COc1ccc(NC(=O)CCSc2ccc(F)cc2)cc1 do in these assays?
aSyn UTR act: -93*

Results for O=C(CNC(=O)c1ccccc1Cl)c1ccccc1 ?
aSyn UTR act: -113*

How did CC(c1ccccc1)c1nnc(NC(=O)Nc2ccccc2F)s1 (stereo unspecified) do in these assays?
aSyn UTR act: -95*

How did CC(C)(C)c1cc(Cl)c(O)c(NC(=S)NC(=O)c2cccnc2)c1 do in these assays?
aSyn UTR act: 80

What do the screens show for `Cc1cc(/C=C2\SC(=S)NC2=O)c(C)n1-c1cccc(O)c1`?
aSyn UTR act: -111*

How did CN(C)/C=C/C(=O)/C=C/c1ccc(Cl)cc1Cl do in these assays?
aSyn UTR act: -150*

Results for COc1ccccc1-n1cc2c([N+](=O)[O-])cc([N+](=O)[O-])cc2n1 ?
aSyn UTR act: -69*

What do the screens show for `CCOC(=O)c1c(C)[nH]c(C=O)c1Cc1cccc(Cl)c1`?
aSyn UTR act: 53

What do the screens show for `COc1ccc(C(=O)Nc2ccc(C3CC3(Cl)Cl)cc2)cc1` (stereo unspecified)?
aSyn UTR act: -95*

What do the screens show for `COCC1CCN(Cc2nc(-c3cccs3)no2)C1` (stereo unspecified)?
aSyn UTR act: -72*

How did COc1ccccc1NC(CC(=O)c1ccccc1)C(=O)OCC(=O)c1ccc(C)cc1 (stereo unspecified) do in these assays?
aSyn UTR act: -190*

Results for O=C(Oc1ccc(-c2ccccc2)cc1)N1CCOCC1 ?
aSyn UTR act: -104*

How did O=c1[nH]c(/C(Cl)=C/c2cc(Cl)ccc2O)nc2cc(Cl)ccc12 do in these assays?
aSyn UTR act: -90*

What do the screens show for `O=C(Cn1cnc2ccccc2c1=O)c1ccc(Br)cc1`?
aSyn UTR act: -153*

How did CC(=O)Nc1ccccc1C(=O)C(=O)Nc1ccc(F)c(Cl)c1 do in these assays?
aSyn UTR act: -123*

Results for Oc1ccc(C2C(c3ccccc3)=NN=C(c3ccc(Cl)cc3)N2O)c(O)c1 (stereo unspecified) ?
aSyn UTR act: -72*

How did Cc1ccc(NC(=O)C2CCCN(C(=O)c3ccc(Cl)cc3)C2)cc1C (stereo unspecified) do in these assays?
aSyn UTR act: -100*

What do the screens show for `CC(C)(C)n1cnc2cc(NS(=O)(=O)c3ccccc3)ccc21`?
aSyn UTR act: -74*

What do the screens show for `O=C(Nc1ccc2c(c1)CCC2)c1cnc(Cl)c(Cl)c1`?
aSyn UTR act: -190*

Results for Cc1c(N)ccc(-n2nc3ccccc3n2)c1C ?
aSyn UTR act: -65*

Results for Cc1nc(Nc2nc3ccccc3o2)nc2c1CCC2 ?
aSyn UTR act: 71

What do the screens show for `CCOC(=O)c1ccc2[nH]c(C)c(C)c2c1`?
aSyn UTR act: -86*

How did CCCc1cc2c(=O)c(-c3ccc4c(c3)OCCO4)coc2cc1OC(=O)c1ccco1 do in these assays?
aSyn UTR act: -287*

What do the screens show for `Cc1cccc(-c2noc(Cc3ccccc3)n2)c1`?
aSyn UTR act: -169*

Results for Cc1ccsc1C1Nc2ccccc2-c2nc3ccccc3n21 (stereo unspecified) ?
aSyn UTR act: -169*

How did Cc1cccc(CSc2cccc3cccnc23)c1 do in these assays?
aSyn UTR act: -103*

What do the screens show for `CCNc1nc(Oc2ccc(C#N)cc2)cc(C(F)(F)F)n1`?
aSyn UTR act: 59

How did Cc1ccc(-c2noc(/C=C/c3ccccc3)n2)cc1 do in these assays?
aSyn UTR act: -202*

How did COc1cc(-c2nc(-c3ccc(Br)o3)no2)cc(OC)c1OC do in these assays?
aSyn UTR act: -76*

Results for O=[N+]([O-])c1ccccc1N/N=C/c1ccccc1 ?
aSyn UTR act: -231*

What do the screens show for `CCOC(=O)C1=C(COC(=O)c2cccc(N(C)C)c2)NC(=O)NC1C` (stereo unspecified)?
aSyn UTR act: -136*

How did Cc1ccc(-n2nc3c([n+]2[O-])CCc2c-3no[n+]2[O-])cc1 do in these assays?
aSyn UTR act: -141*

What do the screens show for `Cc1ccsc1/C=N/Nc1ccc(F)cc1F`?
aSyn UTR act: -176*

How did CC(/C=N/NC(=O)c1ccccn1)=C\c1ccco1 do in these assays?
aSyn UTR act: -75*

What do the screens show for `O=C(c1cc(-c2ccc(Br)cc2)on1)N1CCCC1`?
aSyn UTR act: -109*

What do the screens show for `O=c1c2ccccc2oc2cc(C#Cc3ccccn3)ccc12`?
aSyn UTR act: -67*

Results for Cn1nc(C(=O)NC2CCCCC2)c2c1-c1ccccc1SC2 ?
aSyn UTR act: -98*

Results for Cc1[nH]n(-c2nc(-c3cccc([N+](=O)[O-])c3)cs2)c(=O)c1C ?
aSyn UTR act: -135*

What do the screens show for `c1ccc2cc(-c3csnn3)ccc2c1`?
aSyn UTR act: -74*

How did CC(C)Cn1c(/C=N/Nc2nc3ccccc3[nH]2)nc2ccccc21 do in these assays?
aSyn UTR act: -337*

What do the screens show for `Cc1c(/C=N\NC(=O)C2COc3ccccc3O2)c2ccccc2n1C` (stereo unspecified)?
aSyn UTR act: 102

Results for COc1ccc(NC(=O)c2oc3ccccc3c2NC(=O)C2CCCO2)cc1OC (stereo unspecified) ?
aSyn UTR act: -116*

What do the screens show for `O=C(Nc1nc2ccccc2s1)C1CCN(S(=O)(=O)c2cc([N+](=O)[O-])ccc2Cl)CC1`?
aSyn UTR act: -81*

What do the screens show for `COc1ccc(NC(=O)c2nc(S(=O)(=O)Cc3cccc(C)c3)ncc2Cl)c(OC)c1`?
aSyn UTR act: 82

How did COc1ccc(-n2c(C)c(C)c3c(NCCCO)ncnc32)cc1 do in these assays?
aSyn UTR act: -81*

How did CCn1c(NC(=S)Nc2ccccc2)nc2ccccc21 do in these assays?
aSyn UTR act: -106*
